Our source for the Potency values is PubChem BioAssay (NCATS).

A short description of test [1]: qHTS of pediatric cancer cell lines to identify multiple opportunities for drug repurposing: Primary screen for SK-N-SH cells (AID 1347098). Further: nearly all actives have a fitted effect of over 65% in size. The gist of the method:
(§1)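 Cells (500-1,000/well) rested 5 h, then received compounds for 48 h; metabolically active cells were measured by CellTiter-Glo luminescence. Final concentrations spanned up to 46 µM (MIPE, 11-point) or 0.59 nM-46 µM (NPC, 8-point) in primary screens, 11-point in follow-ups.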
A general note: Quantitative high-throughput screening tests each substance at several concentrations.

Test [2] is described as follows: qHTS of pediatric cancer cell lines to identify multiple opportunities for drug repurposing: Primary screen for NB1643 cells (AID 1347099). Further: nearly all actives have a fitted effect of over 50% in size. The gist of the method:
(§2)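 Cells seeded at 500-1,000 cells/well in growth media, rested 5 hours at 37 degrees C, 5% CO2, then dosed; MIPE compounds at 11-point (from 0.78 nM) and NPC at 8-point (from 0.59 nM) final concentrations. Viability by CellTiter-Glo luminescence after 48 hours.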

Test [3] is described as follows: qHTS of pediatric cancer cell lines to identify multiple opportunities for drug repurposing: Primary screen for LAN-5 cells (AID 1347100). The method in brief:
(§3)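 Cells (500-1,000/well) in growth media were settled 5 h at 37 degrees C, then given compounds for 48 h. Viability was read as CellTiter-Glo luminescence. Primary runs used MIPE at 11 points (0.78 nM-46 µM) and NPC at 8 points (0.59 nM-46 µM); follow-ups used 11 points.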

A short description of test [4]: qHTS of pediatric cancer cell lines to identify multiple opportunities for drug repurposing: Primary screen for Rh18 cells (AID 1347102). Further: nearly all actives have a fitted effect of over 65% in size. The gist of the method:
as §3

Test [5] in a line: qHTS of pediatric cancer cell lines to identify multiple opportunities for drug repurposing: Primary screen for OHS-50 cells (AID 1347103). Further: nearly all actives have a fitted effect of over 40% in size. The gist of the method:
as §1

Test [6] in a line: qHTS of pediatric cancer cell lines to identify multiple opportunities for drug repurposing: Primary screen for RD cells (AID 1347104). Further: nearly all actives have a fitted effect of over 55% in size. The method in brief: as §2
A short description of test [7]: qHTS of pediatric cancer cell lines to identify multiple opportunities for drug repurposing: Primary screen for MG 63 (6-TG R) cells (AID 1347105). Further: nearly all actives have a fitted effect of over 50% in size. The gist of the method: as §2
The nature of test [8]: qHTS of pediatric cancer cell lines to identify multiple opportunities for drug repurposing: Primary screen for control Hh wild type fibroblast cells (AID 1347106). Further: nearly all actives have a fitted effect of over 55% in size. The method in brief:
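Viability after 48 h compound treatment at 37C, 500-1,000 cells/well, read as ATP luminescence with CellTiter-Glo. Primary screens used 11-point (MIPE, 0.78 nM-46 µM) or 8-point (NPC, 0.59 nM-46 µM) final concentrations; follow-up screens used 11-point dilutions.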

Test [9] is described as follows: qHTS of pediatric cancer cell lines to identify multiple opportunities for drug repurposing: Primary screen for Rh30 cells (AID 1347107). Further: nearly all actives have a fitted effect of over 75% in size. The gist of the method:
as §3

Test [10] in a line: qHTS of pediatric cancer cell lines to identify multiple opportunities for drug repurposing: Primary screen for Rh41 cells (AID 1347108). Further: nearly all actives have a fitted effect of over 70% in size. The gist of the method: as §2
Test [11] is described as follows: qHTS of pediatric cancer cell lines to identify multiple opportunities for drug repurposing: Primary screen for BT-12 cells (AID 1347101). Further: nearly all actives have a fitted effect of over 25% in size. The method in brief:
as §1

Test [12] is described as follows: qHTS of pediatric cancer cell lines to identify multiple opportunities for drug repurposing: Confirmatory screen for NB1643 cells (AID 1347109). Further: nearly all actives have a fitted effect of over 45% in size. The method in brief:
as §3

The nature of test [13]: qHTS of pediatric cancer cell lines to identify multiple opportunities for drug repurposing: Confirmatory screen for SK-N-MC cells (AID 1347111).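 Further: cells exposed to compound for 48 h before the readout; nearly all actives have a fitted effect of over 70% in size.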 The method in brief:
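Metabolically active cells were quantified by ATP-dependent luminescence (CellTiter-Glo, 15 min at room temperature) following 48 h treatment. Cells had been plated at 500-1,000 per well and settled for 5 h beforehand.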

The nature of test [14]: qHTS of pediatric cancer cell lines to identify multiple opportunities for drug repurposing: Confirmatory screen for BT-12 cells (AID 1347112). Further: nearly all actives have a fitted effect of over 55% in size. The method in brief:
as §3

Test [15] is described as follows: qHTS of pediatric cancer cell lines to identify multiple opportunities for drug repurposing: Confirmatory screen for LAN-5 cells (AID 1347113). Further: nearly all actives have a fitted effect of over 65% in size. The gist of the method:
as §3

Test [16] in a line: qHTS of pediatric cancer cell lines to identify multiple opportunities for drug repurposing: Confirmatory screen for DAOY cells (AID 1347114). Further: nearly all actives have a fitted effect of over 65% in size. The method in brief: (§4)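 Viability measured as metabolically active cells via CellTiter-Glo luminescence following 48 hours of compound exposure, 11-point dilutions in confirmatory testing. 500-1,000 cells/well plated 5 hours before dosing; controls were DMSO and 2.3 µM bortezomib.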

Test [17] is described as follows: qHTS of pediatric cancer cell lines to identify multiple opportunities for drug repurposing: Confirmatory screen for NB-EBc1 cells (AID 1347115).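 Further: cells exposed to compound for 48 h before the viability read; nearly all actives have a fitted effect of over 45% in size.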 The method in brief: as §3
A short description of test [18]: qHTS of pediatric cancer cell lines to identify multiple opportunities for drug repurposing: Confirmatory screen for SJ-GBM2 cells (AID 1347116). Further: nearly all actives have a fitted effect of over 60% in size. The gist of the method:
as §4

A short description of test [19]: qHTS of pediatric cancer cell lines to identify multiple opportunities for drug repurposing: Confirmatory screen for A673 cells (AID 1347110). The method in brief: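 Viability was read as ATP luminescence (CellTiter-Glo) after 48 h of compound exposure at 37 C in A673 cells seeded at 500-1,000/well. Titrations reached 46 uM final, with 11 points in the confirmatory screen. Concentration-response curves were fitted directly.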

SMILES strings stand for the structures. Records with an inconclusive call do not appear. Activity calls are given as the source filed them. The call rests on the fitted dose curve; in most records, active means well fitted curve in the direction sought with a large enough effect; inconclusive means small, poorly fitted or top-dose-only effect, or another doubt; inactive means no such curve, though single readings can be large; an effect the other way counts as inactive or inconclusive.
Potency means the concentration at half of the fitted maximal effect.

On to `O=c1c2ccccc2nc2n1CCc1c-2[nH]c2ccccc12`, for which the Potency result in [1], in [2], in test [3], in test [4], in test [5] and in test [6] was “inactive” in each case. Moreover, the Potency entry in test [7], in [8], in [9] and in test [10] was “inactive” throughout.
In the case of `Cc1ccc(CN2CCNCC2)cc1NC(=O)CNc1ccc(F)c(F)c1`, in test [1], the Potency is 19.2 µM (active). Moreover, the Potency result in [2], in [3], in test [11], in test [6], in test [7] and in [8] was “inactive” throughout.
Consider `CN1CCN(Cc2ccc(NC(=O)Nc3ccc(Oc4cc(NC(=O)C5CC5)ncn4)cc3)cc2C(F)(F)F)CC1`, for which the Potency in test [1] was 0.764 µM (active); in test [2] it was 0.526 µM (active); in test [3], 2.35 µM (active); in test [11] it was 0.485 µM (active); in test [5], 0.485 µM (active); in test [6], 0.662 µM (active). For the same compound, the Potency in [7] is 1.87 µM (active); in [8], 8.33 µM (active); in test [9] it was 20.9 µM (active); in test [10], 0.469 µM (active); in [12], 1.85 µM (active); in test [13] it was 0.131 µM (active). In addition, the Potency in [14] was 0.465 µM (active); in test [15], 1.04 µM (active); in [16], 0.522 µM (active); in [17], 23.3 µM (active); in test [18], 1.65 µM (active).
Turning to `C1=CCOCc2cc(ccc2OCCN2CCCC2)Nc2nccc(n2)-c2cccc(c2)OCC1`, the Potency in test [1] is 7.64 µM (active); in [2], 7.43 µM (active); in test [3], 2.64 µM (active); in test [11], 7.69 µM (active); in [4] it was 7.43 µM (active); in test [6] it was 11.8 µM (active). For the same compound, the values for the Potency in test [7], in test [9] and in test [10] were 11.8 µM (active), 14.8 µM (active) and 5.9 µM (active), respectively.
In the case of `CCn1nnc2c(N3CCOCC3)nc(-c3ccc(NC(=O)Nc4ccc(C(=O)N5CCN(C)CC5)cc4)cc3)nc21`, the Potency in test [1] is 8.57 µM (active); in test [2] it was 0.0743 µM (active); in [3] it was 0.0833 µM (active); in test [4], 0.0418 µM (active); in test [5] it was 0.0273 µM (active); in test [6], 0.0264 µM (active). The Potency is 0.0469 µM (active) in test [7]; 7.43 µM (active) in test [9]; 0.0935 µM (active) in test [10]; 1.85 µM (active) in test [12]; 0.585 µM (active) in test [19]; 0.657 µM (active) in test [13]. Moreover, the figures for the Potency in test [15] and in test [18] were 0.522 µM (active) and 0.737 µM (active), respectively.
Regarding `CC(=O)c1c(C)c2cnc(Nc3ccc(N4CCNCC4)cn3)nc2n(C2CCCC2)c1=O`, the Potency in test [1] was 24.1 µM (active); in [2], 16.6 µM (active); in test [3], 18.7 µM (active); in test [4], 23.5 µM (active); in test [5], 19.3 µM (active); in test [6], 18.7 µM (active). Also, in test [8], the Potency entry was “inactive”.
For `CC(=O)Nc1sc2c(c1-c1nc3ccccc3s1)CNC2`, the Potency was 1.21 µM (active) in [1], 5.26 µM (active) in [2], 10.5 µM (active) in [3] and 24.3 µM (active) in test [5]. Also, the Potency result in test [7] and in [8] was “inactive” throughout.
In the case of `CCN(CC)CCCCNc1ncc2cc(-c3cc(OC)cc(OC)c3)c(NC(=O)NC(C)(C)C)nc2n1`, the Potency is 6.81 µM (active) in test [1]; 18.7 µM (active) in test [3]; 24.3 µM (active) in test [11]; 13.2 µM (active) in test [4]; 24.3 µM (active) in test [5]; 16.6 µM (active) in test [6]. In addition, the results for the Potency in test [8] and in [10] were 29.6 µM (active) and 11.8 µM (active), respectively. Further, the Potency entry in [2] and in [7] was “inactive” in each case.
For `CC(C)(C)c1cc(C(C)(C)C)c(NC(=O)c2c[nH]c3ccccc3c2=O)cc1O`, the Potency result in test [1], in [2], in test [3], in test [11], in test [4] and in test [5] was “inactive” each time. Also, the Potency entry in test [6], in test [7], in test [8] and in test [9] was “inactive” throughout. The figures for the Potency in test [13], in test [16] and in [17] were 14.7 µM (active), 18.5 µM (active) and 16.5 µM (active), respectively.
For the compound `Cc1ccc(C(=O)Nc2ccc(CN3CCN(C)CC3)c(C(F)(F)F)c2)cc1C#Cc1cnc2cccnn12`, the Potency in test [1] was 6.07 µM (active); in [2], 23.5 µM (active); in [3], 11.8 µM (active); in [11] it was 6.85 µM (active); in test [4], 2.09 µM (active); in test [5] it was 1.09 µM (active). Further, the Potency in test [6] was 3.32 µM (active); in [7], 7.43 µM (active); in test [9], 14.8 µM (active); in test [10], 9.35 µM (active); in test [13], 0.0033 µM (active); in test [14] it was 8.27 µM (active). For the same compound, the Potency in test [16] was 8.27 µM (active).
As to `C[C@H]1C[C@@H]2[C@@H]([C@@H](O)C[C@@]3(C)[C@H]2CC[C@]3(O)C(=O)CO)[C@@]2(C)C=CC(=O)C=C12`, the Potency result in test [1], in [2], in test [3], in test [11], in test [4] and in test [5] was “inactive” each time. Moreover, the Potency result in [6], in [7], in test [9] and in test [10] was “inactive” each time.
As to `O=C(O)CO.[NH2-].[NH2-].[Pt+2]`, the Potency result in [1], in test [2], in test [3], in [11], in test [4] and in test [5] was “inactive” in each case. For the same compound, the Potency entry in [6], in test [7], in test [8], in test [9] and in [10] was “inactive” each time.
`Cc1[nH]c2ccccc2c1CCNCc1ccc(C=CC(=O)NO)cc1`: the Potency in test [1] was 0.271 µM (active); in [2], 0.187 µM (active); in test [3], 0.105 µM (active); in [11], 0.611 µM (active); in test [4], 0.0935 µM (active); in test [5], 0.153 µM (active). The Potency in test [6] was 0.372 µM (active); in test [7], 0.469 µM (active); in test [8] it was 1.87 µM (active); in [10], 0.235 µM (active); in test [12], 0.117 µM (active); in test [13] it was 0.0827 µM (active). The Potency was 0.737 µM (active) in [14], 0.261 µM (active) in test [15] and 0.369 µM (active) in test [17]. In test [18], the Potency entry is “inactive”.
